Experiment in all cases: DAPPL (digital affinity profiling via proximity ligation, sequencing); 10 mM Tris-HCl pH 7.5, 50 mM NaCl, 1 mM DTT, 4% glycerol, room temperature, 30 min; GST-TFs on glutathione beads, 16-mer random dsDNA library, 0.1% formaldehyde crosslink after washing; high values mean tight binding
In one assay the target is T1, FEV (Homo sapiens, UniProt Q99581 1-238).
T1 sequence: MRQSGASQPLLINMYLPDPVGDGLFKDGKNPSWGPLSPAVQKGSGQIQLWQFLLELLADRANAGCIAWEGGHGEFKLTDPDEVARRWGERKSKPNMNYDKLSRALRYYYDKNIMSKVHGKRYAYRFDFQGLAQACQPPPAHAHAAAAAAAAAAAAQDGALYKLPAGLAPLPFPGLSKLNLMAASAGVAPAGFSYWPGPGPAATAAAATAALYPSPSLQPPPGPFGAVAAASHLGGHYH
Particulars: protein: recombinant; tags: N-terminal GST; dsDNA, one strand shown. In outline:
(§1)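 Human transcription factors were made in yeast as GST fusions, captured on glutathione beads and barcoded with DNA. With a tag-only sample included, the pool was incubated with 200 nmole of a random double-stranded 16-mer DNA library in Tris/NaCl/DTT/glycerol buffer at room temperature for 30 min, then crosslinked with 0.1% formaldehyde after washing, ligated by proximity, amplified and sequenced. For binding signal, each hexamer's read frequency for a factor is divided by its frequency for the tag-only sample.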

In the next assay the target is ETV5 (Homo sapiens, UniProt P41161 1-510). The note with it: protein: recombinant; tags: N-terminal GST; dsDNA, one strand shown. In a few lines: as §1
The target of another assay is HSF1 (Homo sapiens, UniProt Q00613 1-529). Particulars: protein: recombinant; tags: N-terminal GST; chain copies: 3; dsDNA, one strand shown. In a few lines:
as §1

Another assay deals with T2, SPIC (Homo sapiens, UniProt Q8N5J4 1-248).
T2 sequence: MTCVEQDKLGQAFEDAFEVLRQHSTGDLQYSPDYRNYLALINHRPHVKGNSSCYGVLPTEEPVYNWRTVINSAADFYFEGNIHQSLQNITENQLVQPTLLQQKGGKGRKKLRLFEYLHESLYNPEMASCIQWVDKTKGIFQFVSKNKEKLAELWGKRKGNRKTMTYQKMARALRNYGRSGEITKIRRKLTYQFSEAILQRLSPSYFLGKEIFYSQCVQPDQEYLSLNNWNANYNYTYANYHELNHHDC
Particulars: protein: recombinant; tags: N-terminal GST; dsDNA, one strand shown. In outline: as §1

The target of the next assay is ELF4 (Homo sapiens, UniProt Q99607 1-663). The note with it: protein: recombinant; tags: N-terminal GST; dsDNA, one strand shown. In a few lines: as §1
In a further assay the target is T3, ELK4 (Homo sapiens, UniProt P28324-2 1-405).
T3 sequence: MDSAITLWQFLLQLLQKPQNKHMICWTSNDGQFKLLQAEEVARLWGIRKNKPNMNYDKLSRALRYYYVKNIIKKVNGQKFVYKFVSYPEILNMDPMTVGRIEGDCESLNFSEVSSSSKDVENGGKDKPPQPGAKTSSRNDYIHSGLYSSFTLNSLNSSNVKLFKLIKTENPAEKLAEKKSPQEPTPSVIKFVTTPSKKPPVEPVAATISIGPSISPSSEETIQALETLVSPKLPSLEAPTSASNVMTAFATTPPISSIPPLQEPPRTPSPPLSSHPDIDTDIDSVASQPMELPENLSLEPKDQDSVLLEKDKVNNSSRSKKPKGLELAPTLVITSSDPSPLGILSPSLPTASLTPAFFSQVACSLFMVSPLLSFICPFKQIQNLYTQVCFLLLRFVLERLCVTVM
The note with it: protein: recombinant; tags: N-terminal GST; dsDNA, one strand shown. In outline:
as §1

The target in another assay is T4, ETV2 (Homo sapiens, UniProt O00321 1-342).
T4 sequence: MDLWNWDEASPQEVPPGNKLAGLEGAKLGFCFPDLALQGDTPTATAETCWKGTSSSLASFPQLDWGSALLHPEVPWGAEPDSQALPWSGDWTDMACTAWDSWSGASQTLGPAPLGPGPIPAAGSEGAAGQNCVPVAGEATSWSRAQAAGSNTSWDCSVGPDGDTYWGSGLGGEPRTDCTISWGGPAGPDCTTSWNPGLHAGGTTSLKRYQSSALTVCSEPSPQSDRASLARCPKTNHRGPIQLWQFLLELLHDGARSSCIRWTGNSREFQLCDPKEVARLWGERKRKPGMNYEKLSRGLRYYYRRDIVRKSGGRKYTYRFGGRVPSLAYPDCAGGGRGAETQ
The note with it: protein: recombinant; tags: N-terminal GST; dsDNA, one strand shown. In outline: as §1

The target of the next assay is T5, ELF3 (Homo sapiens, UniProt P78545 1-371).
T5 sequence: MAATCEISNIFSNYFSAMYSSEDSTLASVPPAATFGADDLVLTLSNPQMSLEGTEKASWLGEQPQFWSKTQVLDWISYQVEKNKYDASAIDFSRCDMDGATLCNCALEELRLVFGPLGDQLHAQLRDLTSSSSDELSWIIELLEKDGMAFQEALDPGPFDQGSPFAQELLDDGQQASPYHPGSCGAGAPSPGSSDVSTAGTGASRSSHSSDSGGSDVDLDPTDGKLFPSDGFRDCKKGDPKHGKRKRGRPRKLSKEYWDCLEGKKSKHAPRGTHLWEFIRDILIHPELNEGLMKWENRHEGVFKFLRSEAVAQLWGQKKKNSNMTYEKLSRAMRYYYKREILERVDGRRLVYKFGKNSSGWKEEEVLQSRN
Particulars: protein: recombinant; tags: N-terminal GST; dsDNA, one strand shown. In outline:
as §1

The next assay has as its target CRX (Homo sapiens, UniProt O43186 1-299). Particulars: protein: recombinant; tags: N-terminal GST; dsDNA, one strand shown. In outline:
as §1

Another assay addresses ETV1 (Homo sapiens, UniProt P50549 1-477). The note with it: protein: recombinant; tags: N-terminal GST; dsDNA, one strand shown. In outline: as §1
For a further assay, the target named is T6, ERF (Homo sapiens, UniProt P50548 1-548).
T6 sequence: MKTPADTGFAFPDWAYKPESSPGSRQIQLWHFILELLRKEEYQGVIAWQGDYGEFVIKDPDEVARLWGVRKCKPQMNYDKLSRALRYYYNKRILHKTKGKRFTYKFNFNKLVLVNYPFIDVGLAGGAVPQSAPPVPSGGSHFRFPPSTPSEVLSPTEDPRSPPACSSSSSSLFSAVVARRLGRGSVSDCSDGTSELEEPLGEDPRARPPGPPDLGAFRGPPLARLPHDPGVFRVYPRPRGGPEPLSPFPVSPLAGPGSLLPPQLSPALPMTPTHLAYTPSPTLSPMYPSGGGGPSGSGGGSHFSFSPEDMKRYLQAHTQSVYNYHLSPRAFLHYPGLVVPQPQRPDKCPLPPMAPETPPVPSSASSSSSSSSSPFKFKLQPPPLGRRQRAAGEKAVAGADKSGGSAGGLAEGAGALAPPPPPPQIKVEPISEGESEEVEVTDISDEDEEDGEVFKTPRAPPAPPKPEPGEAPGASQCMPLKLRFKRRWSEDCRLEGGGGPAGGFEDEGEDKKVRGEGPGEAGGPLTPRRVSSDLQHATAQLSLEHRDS
Particulars: protein: recombinant; tags: N-terminal GST; dsDNA, one strand shown. In outline: as §1

A further assay deals with T7, ETV3L (Homo sapiens, UniProt Q6ZN32 1-361).
T7 sequence: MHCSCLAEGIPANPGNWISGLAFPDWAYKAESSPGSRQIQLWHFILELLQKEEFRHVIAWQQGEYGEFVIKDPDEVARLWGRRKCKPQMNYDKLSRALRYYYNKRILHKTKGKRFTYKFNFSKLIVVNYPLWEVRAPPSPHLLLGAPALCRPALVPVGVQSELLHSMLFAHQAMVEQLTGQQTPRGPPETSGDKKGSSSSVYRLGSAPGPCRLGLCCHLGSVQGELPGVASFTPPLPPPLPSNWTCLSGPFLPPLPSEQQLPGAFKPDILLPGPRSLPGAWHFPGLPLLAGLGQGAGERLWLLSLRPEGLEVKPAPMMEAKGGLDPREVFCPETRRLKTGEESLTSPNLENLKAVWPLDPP
Particulars: protein: recombinant; tags: N-terminal GST; dsDNA, one strand shown. In outline:
as §1

The next assay addresses T8, ETS2 (Homo sapiens, UniProt P15036 1-469).
T8 sequence: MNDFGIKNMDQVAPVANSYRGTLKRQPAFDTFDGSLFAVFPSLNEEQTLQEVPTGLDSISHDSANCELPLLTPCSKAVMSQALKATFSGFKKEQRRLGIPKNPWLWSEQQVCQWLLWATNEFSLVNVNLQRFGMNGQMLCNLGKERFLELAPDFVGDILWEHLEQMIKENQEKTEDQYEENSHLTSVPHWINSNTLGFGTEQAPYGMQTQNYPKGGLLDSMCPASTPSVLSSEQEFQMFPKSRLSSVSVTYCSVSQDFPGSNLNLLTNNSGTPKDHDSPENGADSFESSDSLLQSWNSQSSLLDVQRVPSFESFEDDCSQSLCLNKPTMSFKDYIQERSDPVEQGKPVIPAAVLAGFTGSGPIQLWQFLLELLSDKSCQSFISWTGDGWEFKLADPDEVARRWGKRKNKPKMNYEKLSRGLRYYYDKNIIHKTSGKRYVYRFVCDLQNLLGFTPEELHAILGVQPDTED
Particulars: protein: recombinant; tags: N-terminal GST; dsDNA, one strand shown. In outline:
as §1

Another assay addresses T9, SPDEF (Homo sapiens, UniProt O95238 1-335).
T9 sequence: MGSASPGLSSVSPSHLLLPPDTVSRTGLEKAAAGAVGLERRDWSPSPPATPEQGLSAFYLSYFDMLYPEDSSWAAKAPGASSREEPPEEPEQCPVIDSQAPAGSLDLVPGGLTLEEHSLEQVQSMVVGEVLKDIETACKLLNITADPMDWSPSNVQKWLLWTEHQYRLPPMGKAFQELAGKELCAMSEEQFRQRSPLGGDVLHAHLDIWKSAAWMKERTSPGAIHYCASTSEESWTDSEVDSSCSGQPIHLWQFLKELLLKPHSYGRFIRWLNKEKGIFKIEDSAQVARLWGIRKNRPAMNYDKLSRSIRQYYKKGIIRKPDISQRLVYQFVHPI
Particulars: protein: recombinant; tags: N-terminal GST; dsDNA, one strand shown. In a few lines: as §1

The next assay deals with T10, ETV7 (Homo sapiens, UniProt Q9Y603 1-341).
T10 sequence: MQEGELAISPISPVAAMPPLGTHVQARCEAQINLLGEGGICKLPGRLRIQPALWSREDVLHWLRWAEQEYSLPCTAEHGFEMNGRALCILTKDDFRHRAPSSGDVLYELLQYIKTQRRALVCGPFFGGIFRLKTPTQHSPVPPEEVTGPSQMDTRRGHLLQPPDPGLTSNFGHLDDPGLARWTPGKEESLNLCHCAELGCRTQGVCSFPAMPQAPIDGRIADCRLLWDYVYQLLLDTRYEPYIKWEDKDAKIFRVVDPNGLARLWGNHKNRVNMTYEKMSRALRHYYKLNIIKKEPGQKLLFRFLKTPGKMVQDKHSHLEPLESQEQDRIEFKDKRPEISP
Particulars: protein: recombinant; tags: N-terminal GST; dsDNA, one strand shown. In outline:
as §1

The target in the next assay is T11, ELF5 (Homo sapiens, UniProt Q9UKW6-2 1-255).
T11 sequence: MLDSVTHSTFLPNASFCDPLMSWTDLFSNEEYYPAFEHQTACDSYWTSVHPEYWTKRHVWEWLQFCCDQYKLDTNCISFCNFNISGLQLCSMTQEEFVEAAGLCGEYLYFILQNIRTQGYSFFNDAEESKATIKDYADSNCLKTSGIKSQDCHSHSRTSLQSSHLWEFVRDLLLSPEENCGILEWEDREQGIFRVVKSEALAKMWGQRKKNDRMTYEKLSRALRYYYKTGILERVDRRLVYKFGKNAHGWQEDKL
Particulars: protein: recombinant; tags: N-terminal GST; dsDNA, one strand shown. In outline: as §1

In another assay the target is T12, ETV3 (Homo sapiens, UniProt P41162-2 1-143).
T12 sequence: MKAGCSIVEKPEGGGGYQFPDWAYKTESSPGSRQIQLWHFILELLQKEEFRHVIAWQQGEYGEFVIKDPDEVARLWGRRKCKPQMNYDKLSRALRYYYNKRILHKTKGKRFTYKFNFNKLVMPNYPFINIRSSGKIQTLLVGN
Particulars: protein: recombinant; tags: N-terminal GST; dsDNA, one strand shown. In a few lines: as §1

The target in the next assay is ETV6 (Homo sapiens, UniProt P41212 1-452). Particulars: protein: recombinant; tags: N-terminal GST; dsDNA, one strand shown. In outline:
as §1

Chain of ELF4 (Q99607 whole entry): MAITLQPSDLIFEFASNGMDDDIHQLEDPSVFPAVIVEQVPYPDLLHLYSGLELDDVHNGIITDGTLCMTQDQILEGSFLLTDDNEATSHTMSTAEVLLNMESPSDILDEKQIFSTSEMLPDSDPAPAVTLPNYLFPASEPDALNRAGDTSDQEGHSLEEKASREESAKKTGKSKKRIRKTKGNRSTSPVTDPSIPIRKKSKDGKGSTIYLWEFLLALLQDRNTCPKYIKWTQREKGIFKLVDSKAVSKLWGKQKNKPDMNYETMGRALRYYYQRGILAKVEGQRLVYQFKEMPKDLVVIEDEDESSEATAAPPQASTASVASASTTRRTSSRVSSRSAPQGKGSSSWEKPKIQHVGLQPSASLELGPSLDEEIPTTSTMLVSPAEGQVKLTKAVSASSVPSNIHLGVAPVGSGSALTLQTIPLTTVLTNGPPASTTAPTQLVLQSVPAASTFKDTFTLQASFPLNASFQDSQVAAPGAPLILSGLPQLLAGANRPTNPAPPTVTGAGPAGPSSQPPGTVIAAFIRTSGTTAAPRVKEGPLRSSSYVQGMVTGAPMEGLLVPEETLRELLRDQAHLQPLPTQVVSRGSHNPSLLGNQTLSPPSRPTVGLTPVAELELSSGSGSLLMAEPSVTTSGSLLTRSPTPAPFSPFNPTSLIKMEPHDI
Chain of ETV1 (P50549 whole entry): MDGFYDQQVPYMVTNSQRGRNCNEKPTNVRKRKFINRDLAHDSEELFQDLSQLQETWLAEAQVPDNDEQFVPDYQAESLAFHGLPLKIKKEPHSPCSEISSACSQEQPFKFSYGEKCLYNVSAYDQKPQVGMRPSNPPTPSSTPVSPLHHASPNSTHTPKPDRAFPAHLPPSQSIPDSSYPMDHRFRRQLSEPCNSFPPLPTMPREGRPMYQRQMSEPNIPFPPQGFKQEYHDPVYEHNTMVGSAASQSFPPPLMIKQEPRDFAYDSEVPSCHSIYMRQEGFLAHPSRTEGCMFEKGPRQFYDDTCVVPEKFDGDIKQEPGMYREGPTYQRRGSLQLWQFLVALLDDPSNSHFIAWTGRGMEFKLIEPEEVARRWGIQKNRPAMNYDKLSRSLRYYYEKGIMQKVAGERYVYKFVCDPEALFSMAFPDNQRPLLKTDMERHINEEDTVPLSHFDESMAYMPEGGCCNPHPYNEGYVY
Chain of HSF1 (Q00613 whole entry): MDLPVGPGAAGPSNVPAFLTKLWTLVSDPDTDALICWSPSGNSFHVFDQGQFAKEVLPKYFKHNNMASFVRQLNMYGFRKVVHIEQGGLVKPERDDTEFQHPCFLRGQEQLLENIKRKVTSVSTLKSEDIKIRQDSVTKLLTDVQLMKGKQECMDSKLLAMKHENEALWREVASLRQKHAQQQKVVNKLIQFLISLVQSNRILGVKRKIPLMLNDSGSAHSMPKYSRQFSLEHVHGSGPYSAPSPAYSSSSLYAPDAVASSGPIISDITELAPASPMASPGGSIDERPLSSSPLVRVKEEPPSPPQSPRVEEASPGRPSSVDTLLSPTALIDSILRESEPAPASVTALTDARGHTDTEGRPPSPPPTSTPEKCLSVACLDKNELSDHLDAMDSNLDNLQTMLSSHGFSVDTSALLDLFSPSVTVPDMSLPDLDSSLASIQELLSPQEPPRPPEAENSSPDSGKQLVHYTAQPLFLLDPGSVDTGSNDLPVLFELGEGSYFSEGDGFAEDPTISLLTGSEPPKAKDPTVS
Chain of ETV5 (P41161 whole entry): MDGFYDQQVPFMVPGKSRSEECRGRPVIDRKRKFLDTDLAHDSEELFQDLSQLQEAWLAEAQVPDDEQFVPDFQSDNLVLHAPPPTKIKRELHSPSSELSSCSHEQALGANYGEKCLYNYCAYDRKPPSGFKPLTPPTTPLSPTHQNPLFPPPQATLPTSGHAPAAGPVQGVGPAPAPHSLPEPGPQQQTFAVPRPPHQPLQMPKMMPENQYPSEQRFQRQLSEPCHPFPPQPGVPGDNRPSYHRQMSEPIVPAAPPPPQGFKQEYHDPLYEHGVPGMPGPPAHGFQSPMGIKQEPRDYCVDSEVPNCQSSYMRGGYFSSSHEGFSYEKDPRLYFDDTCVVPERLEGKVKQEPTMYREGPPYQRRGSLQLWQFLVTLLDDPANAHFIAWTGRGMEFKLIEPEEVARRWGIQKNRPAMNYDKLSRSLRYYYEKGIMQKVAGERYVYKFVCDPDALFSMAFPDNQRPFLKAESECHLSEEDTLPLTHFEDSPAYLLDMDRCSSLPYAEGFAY
Chain of ETV6 (P41212 whole entry): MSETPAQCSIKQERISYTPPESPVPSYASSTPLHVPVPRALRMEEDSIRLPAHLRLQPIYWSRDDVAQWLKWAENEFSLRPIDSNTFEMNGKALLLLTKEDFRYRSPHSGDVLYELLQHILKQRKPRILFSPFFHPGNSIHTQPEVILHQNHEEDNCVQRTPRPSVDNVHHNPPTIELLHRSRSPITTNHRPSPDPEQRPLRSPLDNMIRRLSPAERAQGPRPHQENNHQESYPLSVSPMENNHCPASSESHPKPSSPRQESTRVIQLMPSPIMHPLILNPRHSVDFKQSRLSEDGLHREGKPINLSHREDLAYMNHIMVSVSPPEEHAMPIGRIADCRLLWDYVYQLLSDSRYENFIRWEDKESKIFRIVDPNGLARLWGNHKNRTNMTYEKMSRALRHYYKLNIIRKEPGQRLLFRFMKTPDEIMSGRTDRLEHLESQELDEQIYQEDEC
Chain of CRX (O43186 whole entry): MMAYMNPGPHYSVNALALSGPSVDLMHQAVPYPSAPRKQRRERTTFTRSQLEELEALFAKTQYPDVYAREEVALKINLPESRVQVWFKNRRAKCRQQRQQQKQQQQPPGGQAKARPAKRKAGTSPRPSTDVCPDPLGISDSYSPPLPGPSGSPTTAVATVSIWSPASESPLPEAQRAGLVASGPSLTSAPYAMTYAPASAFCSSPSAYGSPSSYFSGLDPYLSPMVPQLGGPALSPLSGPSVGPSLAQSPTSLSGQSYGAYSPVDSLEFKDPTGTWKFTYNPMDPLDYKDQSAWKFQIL

With CATCCC, the binding signal is 1.18 fold enrichment (6-mer frequency, TF over GST control) with FEV; 1.31 fold enrichment (6-mer frequency, TF over GST control) in the assay with ETV5; 1.05 fold enrichment (6-mer frequency, TF over GST control) with HSF1; 1.3 fold enrichment (6-mer frequency, TF over GST control) in the assay with SPIC; 1.22 fold enrichment (6-mer frequency, TF over GST control) in the assay with ELF4; 1.22 fold enrichment (6-mer frequency, TF over GST control) in the assay with ELK4. The binding signal is 1.15 fold enrichment (6-mer frequency, TF over GST control) with ETV2; 1.27 fold enrichment (6-mer frequency, TF over GST control) with ELF3; 1.05 fold enrichment (6-mer frequency, TF over GST control) with CRX; 1.16 fold enrichment (6-mer frequency, TF over GST control) with ETV1; 1.2 fold enrichment (6-mer frequency, TF over GST control) in the assay with ERF; 1.26 fold enrichment (6-mer frequency, TF over GST control) in the assay with ETV3L. Besides, the binding signal is 1.33 fold enrichment (6-mer frequency, TF over GST control) in the assay with ETS2; 1.47 fold enrichment (6-mer frequency, TF over GST control) with SPDEF; 1.2 fold enrichment (6-mer frequency, TF over GST control) with ETV7; 1.44 fold enrichment (6-mer frequency, TF over GST control) with ELF5; 1.16 fold enrichment (6-mer frequency, TF over GST control) with ETV3; 1.24 fold enrichment (6-mer frequency, TF over GST control) with ETV6.

These data come from PMC7862700, “An all-to-all approach to the identification of sequence-specific readers for epigenetic DNA modifications on cytosine”.
